MITF TRPM1 HTS: increases MITF-driven TRPM1 promoter luciferase signal; SK-MEL-5 TRPM1-promoter luciferase, 24 h; % of positive control, neutral wells = 0; activation, % at 12.5 µM; 300,000 compounds, 0.75% hits; AID 588334;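 active means mean activation of at least 80% with every replicate also reaching 80%; inconclusive means mean reaches 80% but some replicate falls short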;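 further: 0% = neutral control wells and 100% = parthenolide positive control wells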
Wnt act: Wnt/beta-catenin pathway activation | 300,000 compounds, 1.2% hits | Wnt/beta-catenin reporter cell assay, activator, plate reader | activation, % at 9.35 µM; in the data active means activation above about 30%, passing the limit was not always enough; inconclusive means no clear call, values can overlap the other calls;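 further: 0% = neutral control wells and 100% = positive control wells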
Env fusion inh: blocks HIV Env-driven cell-cell fusion. 360,000 compounds, 1.1% hits. HeLa-JRFL Env/CEM21 cell fusion, luciferase. inhibition, % at 12.3 µM. AID 651610;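 active means mean replicate inhibition score of at least 50 and every replicate individually at or above 50; inconclusive means only one of the two criteria met; inactive means mean below 50 and not all replicates reaching 50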;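 further: 0% = plate neutral controls and 100% = maraviroc near 300 nM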
miR122 inh: blocks miR-122 activity in Huh7 sensor cells | activation (reporter increase), % at 12.5 µM | Huh7 miR-122 Renilla luciferase sensor, 48 h; neutral wells = 0, positive control = 100 | 340,000 compounds, 0.3% hits;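 active means mean replicate activation score at least 90 and every replicate individually at or above 90; inconclusive means only one of the two criteria met; inactive means neither criterion met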;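 further: higher luciferase means less miR-122 activity so hits act as miR-122 inhibitors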
esBAF inh: SWI/SNF esBAF complex inhibition; reporter increase, % at 12.5 µM; mouse ES cells, Bmi1-luciferase knock-in reporter, 24 h; 100% = twice the neutral-well signal; AID 602393; 350,000 compounds, 2% hits; in the data active means activation above about 40%; inconclusive means no clear call, values can overlap the other calls;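 further: 0% = median of the plate's neutral control wells and 100% = double that signal; a rise in the Bmi1 reporter signal indicates esBAF inhibition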
* hit, by the source's call; i = inactive; ? = inconclusive; nt = not tested or not shown; ! = a repeat was not active; [ ] = remark or other dose. This is a sample that favours compounds with a hit; in the whole collection about 3.4% have one here.

SMILES | MITF TRPM1 HTS | Wnt act | Env fusion inh | miR122 inh | esBAF inh
CN1CCN(S(=O)(=O)c2ccc3ccccc3c2)CC1 | 1 | -2 | 7 | -3 | -5
Cc1csc(NC(=O)c2cccs2)n1 | 57 | nt | nt | -3 | nt
CCOC(=O)[C@H](Cc1c[nH]c2ccccc12)NC(=O)CN=[N+]=[N-] | nt | nt | -6[16.7 µM] | nt | nt
CCCCNC(=O)c1cc(-c2ccc(OC)cc2)on1 | 81* | nt | -136 | -4 | 24
O=C(Nc1ccc2c(c1)OCCO2)Nc1ccc2c(c1)OCO2 | 25 | 11 | -119 | -24 | -37
CCNC(=O)c1ccc(CSc2nc3ccccc3s2)cc1 | 60 | 16 | -30 | -10 | nt
Cc1nc(C#N)c(N/N=C/c2cccc(Cl)c2)o1 | 72 | 28 | -107 | -2 | 93*
CCC(=O)Nc1ccc2c(c1)OC[C@@H](C)N(C(=O)CC)C[C@H](C)[C@@H](OC)CN(C)C2=O | nt | nt | nt | -2[16.7 µM] | -2
CCOC(=O)C1=C(CSc2nc(-c3ccccc3)ccc2C#N)OC(N)=C(C#N)C1c1ccccc1 (centres undefined) | 3 | 25 | nt | 7 | ?
COc1ccc2c3c([nH]c2c1)[C@H](CO)N(C(=O)Nc1cccc(F)c1)CC31CN(S(=O)(=O)c2cccc(C)c2)C1 | nt | nt | 75*[16.7 µM] | nt | nt
O=C(Nc1ccc(Cl)c(Cl)c1)N[C@@H]1CC[C@@H](CCn2cc(C3CCCCC3)nn2)O[C@@H]1CO | nt | -5 | 67*![16.7 µM] | nt | -26
CN=C(c1ccc(C)cc1)n1c(=S)nc(-c2ccc(C)cc2)n(C)c1=S | 2 | 55* | -30 | 4 | 83*
Cc1nc(Cc2ccccc2)sc1CC#N | -2 | 51* | 9 | nt | 2
C[C@H](NC(=O)C[C@@H]1CC[C@@H](NC(=O)C2CCOCC2)[C@H](CO)O1)c1ccccc1 | nt | nt | 12[16.7 µM] | nt | -1
CCNC(=O)C[C@@H]1CC[C@H]2[C@@H](COc3ccc(NC(=O)c4ccc(F)cc4)cc3C(=O)N2C)O1 | nt | nt | -10[16.7 µM] | 0[16.7 µM] | -3
c1ccc(CNc2ncnc3c2ncn3C2CCCCO2)cc1 (centres undefined) | 68 | 19 | -35 | -5 | 46*
COc1ccc2nc(NC(C)=O)sc2c1 | 39 | ? | -90 | -4 | 32
Cc1ccc(CC(=O)c2ccc(Cl)cc2)cc1 | 92* | -2 | -18 | -8 | ?
COc1ccc(S(=O)(=O)N2CCCCC2)cc1NC(=O)CCCOc1ccccc1 | -11 | -4 | -3 | -9 | 8
CC(C)n1nc(C(=O)Nc2cccc(S(=O)(=O)NCc3ccco3)c2)c2ccccc2c1=O | 0 | -1 | -5 | 99* | 6
O=C([C@@H]1[C@@H](CO)[C@@H]2Cn3c(ccc(C4=CCCC4)c3=O)[C@H]1N2)N1CCCCC1 | nt | nt | nt | 0[16.7 µM] | 0
COc1ccc(/C=C/c2cc(-c3ccc(C)cc3)o[n+]2C)cc1 | -88 | nt | 134* | -17 | nt
O=C(c1cc2cc(Br)ccc2o1)N1CCCC1 | 16 | 7 | -101 | nt | 39*
COCC(=O)Nc1ccc2c(c1)C(=O)N(C)[C@@H]1CC[C@H](CC(=O)NCc3ccccc3Cl)O[C@@H]1CO2 | nt | nt | 29[16.7 µM] | 42[16.7 µM] | -6
CCOc1ccc(S(=O)(=O)NCc2ccc(C)cc2)c2cccnc12 | 3 | -1 | nt | 11 | -2
SMILES | MITF TRPM1 HTS | Wnt act | Env fusion inh | miR122 inh | esBAF inh
CCN(CC)CCn1c(SCC(=O)NCc2ccco2)nc2c(sc3ccccc32)c1=O | nt | 47* | -70 | -5 | 2
CN1C(=O)c2cc(NC(=O)NC3CCCC3)ccc2OC[C@@H]2O[C@H](CC(=O)O)CC[C@@H]21 | nt | nt | nt | 10[16.7 µM] | 3
COC(=O)[C@]12C[C@H](CC(=O)NCCc3ccccc3OC)C(=O)N(Cc3ccccc3)C1=C[C@H](C(C)(C)C)O[C@@H]2C | nt | -5 | 20 | nt | nt
O=C1C=C(c2cc3ccccc3s2)CCC1 | 106* | 26 | -85 | -9 | 74*
COCCNC(=O)C(=O)Nc1cccc(Br)c1 | 54 | 5 | nt | -9 | 57*
O=c1cc(COc2ncnc3ccccc23)nc2sccn12 | 0 | 1 | -41 | 2 | -7
COc1ccc(C2(C)NC(=O)N(CC(=O)Nc3ccc(-c4nc5ccc(C)cc5s4)cc3)C2=O)cc1 (centres undefined) | 42 | -1 | -47 | 1 | nt
CC(C)CC#Cc1ccc2c(c1)O[C@@H](CN(C)C(=O)Cc1ccccc1)[C@H](C)CN([C@@H](C)CO)S2(=O)=O | nt | nt | 23[16.7 µM] | 5[16.7 µM] | -2
C[C@H]1CN([C@@H](C)CO)C(=O)c2cccc(NC(=O)C3CCCCC3)c2O[C@H]1CN(C)S(C)(=O)=O | nt | nt | 62*[16.7 µM] | 12[16.7 µM] | 2
COc1ccc(S(=O)(=O)Nc2ccc3c(c2)C(=O)N([C@H](C)CO)C[C@@H](C)[C@H](CN(C)S(=O)(=O)c2cccs2)O3)cc1 | nt | nt | 1[16.7 µM] | -2[16.7 µM] | 5
CC(=O)Nc1nc2c(C)cc(NC(=O)C3CCCCC3)cc2s1 | nt | -1 | -21 | 0 | 60*
O=C(Nc1cccnc1)OC1CCCCC1 | 14 | 4 | 7 | nt | nt
CC(=O)Nc1cc(-c2ccc(N3CCN(C)CC3)cc2)cn2c(-c3ccccc3)cnc12 | nt | 38* | 23 | 7 | 6
CO[C@@H]1CN(C)C(=O)c2ccc(NC(=O)C3CC3)cc2OC[C@@H](C)N(C(=O)c2ccncc2)C[C@H]1C | nt | nt | -12[16.7 µM] | nt | 4
COc1ccc(-c2csc(NCc3ccco3)n2)cc1C | ? | nt | nt | nt | 66*
COc1ccc(N2CCN(C(=O)C3Cc4ccccc4CN3C(=O)c3ccccc3)CC2)cc1 (centres undefined) | 47 | 16 | -29 | -5 | 72*
CCn1cc(Br)c(C(=O)Nc2cccc(Cl)c2)n1 | 48 | nt | nt | -1 | 36
C[C@H](CO)N1C[C@H](C)[C@H](CN(C)S(=O)(=O)c2cn(C)cn2)Oc2ccc(NC(=O)Nc3ccccc3)cc2C1=O | nt | nt | 13[16.7 µM] | 0[16.7 µM] | 0
O=C(CSc1nc(-c2ccccc2)c(-c2ccccc2)[nH]1)NCc1ccco1 | -10 | nt | 70* | 6 | -13
CCOc1ccc(NC(=O)C(=S)NC2CCCCC2)cc1 | 136* | -1 | -21 | nt | nt

High-throughput results (PubChem BioAssay)
